Assay [1] can be described thus: Cell Viability - Jurkat (AID 426;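 active = dose-dependent loss of cell ATP signal giving a full or clear fitted curve, ranked by lower potency value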;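 also: potency is read from the fitted curve at half-maximal effect; cells exposed to compound for 40 hours at 37 °C before ATP read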). The following applies: qHTS. The method in brief:
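Cells of the human T-cell leukemia line Jurkat (E6-1) are seeded at 5000 per well, treated with compound across a concentration range for 40 hours at 37 °C, then lysed with CellTiter-Glo; luminescence reports ATP.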

Assay [2] can be described thus: Cell Viability - Hek293 (AID 427;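 active = compounds whose dose-response curve shows a full or clear partial loss of cell viability, called from curve shape rather than a numeric limit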;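 also: potency is read from the fitted curve at half-maximal effect; cells exposed to compound for 40 hours at 37 °C before reading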). The following applies: qHTS. Summed up:
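Luminescent ATP content (CellTiter-Glo, 20 min at room temperature) was measured after a 40 hr, 37 °C compound exposure of HEK293 cells. AC50 values came from Hill-equation fits of qHTS concentration-response data normalized to DMSO and 100 uM tamoxifen.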

Assay [3] concerns the target Mitogen-activated protein kinase 10 (Mus musculus) (UniProt Q61831). Description: JNK3 AlphaScreen Assay (AID 530; active = well fitted curve in either direction with a large enough effect, not every such curve was filed as active;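 also: kinase came from lysate of stimulated human HepG2 cells; signal reports phosphorylation of biotinylated GST-cJun 1-79 at Ser73 with 10 µM ATP; % is scaled to controls: 0 for no effect and ±100 for the full control effect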). The following applies: JNK3 lysate, c-Jun phosphorylation; series mostly up to 57.1 µM. Summed up:
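qHTS titrations with 15 min compound pre-incubation before adding ATP (10 uM final). Read-out: AlphaScreen of Ser73-phosphorylated biotin-GST-cJun using HepG2 lysate JNK3 activated by IL-1β and TNFα.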
(In general: In Alpha technology, singlet oxygen from a donor bead excites a nearby acceptor bead.)

Assay [4] is described as follows: Cell Viability - NIH 3T3 (AID 541).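 Also: plate controls were DMSO alone for no effect and tamoxifen positive control for full effect; nearly all actives have a fitted effect of over 25% in size.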 The following applies: NIH 3T3 cell viability, qHTS; activity change, negative = cytotoxicity: at 92.2 µM (top of the series). The method in brief: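 Cells seeded at 1000/well, rested 5 hr at 37 °C, then dosed and incubated 40 hr at 37 °C. CellTiter-Glo added, 20 min room temperature, luminescence read. AC50 by Hill fit.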
A short description of assay [5]: Cell Viability - H-4-II-E (AID 543). Also: % is scaled to controls: 0 for no effect and ±100 for the full control effect; nearly all actives have a fitted effect of over 35% in size. The following applies: H-4-II-E rat hepatoma viability; series mostly up to 92.2 µM. The method in brief:
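Cells seeded at 1500 per well and rested 5 hr; compounds added; 40 hr incubation at 37 °C; CellTiter-Glo added, 20 min at room temperature; luminescence read. Hill-equation fits gave AC50.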

Assay [6] is described as follows: Cellular Toxicity (caspase-3) NIH 3T3 (AID 666).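 Also: caspase signal read after 16 h compound exposure; 0% = DMSO basal and 100% = 100 µM tamoxifen stimulation.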 The following applies: NIH 3T3 caspase-3 activation, apoptosis/toxicity, 0% DMSO, 100% is 100 µM tamoxifen; series mostly up to 92.2 µM. The method in brief:
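Cells were plated at 1000 per well and incubated 5 hr at 37°C, then compound was added for 16 hr. Caspase-Glo 3/7 reagent followed for 20 min at room temperature before luminescence was read.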

Assay [7] is described as follows: Cell Viability - LYMP2-004 (AID 966).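 Also: plate controls were DMSO only for no effect and tetraoctylammonium bromide control for full effect; nearly all actives have a fitted effect of over 65% in size.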 The following applies: LYMP2-004 lymphoblastoid cell viability, qHTS; series mostly up to 92.2 µM. Summed up:
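qHTS cytotoxicity: human lymphoblastoid line, 24 hr compound treatment, 37 C, complete medium. Viability read as cellular ATP via luciferase luminescence; tetraoctylammonium bromide served as positive control.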

Assay [8] can be described thus: Cell Viability - LYMP2-019 (AID 973).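 Also: 0% = DMSO alone and full effect = 92 µM tetraoctylammonium bromide; nearly all actives have a fitted effect of over 55% in size.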 The following applies: LYMP2-019 lymphoblastoid cell line viability; series mostly up to 92.2 µM. The method in brief:
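Cytotoxicity is scored as a concentration-dependent drop in cellular ATP after cells (2500/well) receive compound for 24 hr at 37 C. Tetraoctylammonium bromide serves as positive control.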

The nature of assay [9]: Cell Viability - LYMP2-021 (AID 974).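 Also: compound exposure lasts 24 hours at 37 °C; % is scaled to controls: 0 for no effect and ±100 for the full control effect; nearly all actives have a fitted effect of over 55% in size.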 The settings on record: LYMP2-021 lymphoblastoid cells viability; series mostly up to 92.2 µM. The method in brief:
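Loss of cellular ATP, measured with a luciferase-based CellTiter-Glo readout, serves as the toxicity signal in human lymphoblastoid cells treated for 24 hours at 37 C. Potency is reported as AC50 from a standard Hill model.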

Assay [10] can be described thus: Cell Viability - LYMP2-023 (AID 975).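 Also: cellular ATP measured by luciferase luminescence as viability proxy; plate controls were DMSO only for no effect and 92 µM tetraoctylammonium bromide control for full effect; nearly all actives have a fitted effect of over 55% in size.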 The settings on record: LYMP2-023 lymphoblastoid cell viability; series mostly up to 92.2 µM. The method in brief: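 Steps: seed 2500 human lymphoblastoid cells per well, incubate 5 hr at 37 C, add compound for 24 hr at 37 C, add CellTiter-Glo, hold 30 min at room temperature, read luminescence. AC50 derived by Hill modelling.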

A short description of assay [11]: Cell Viability - LYMP2-002 (AID 977).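 Also: compound exposure lasted 24 h at 37 °C; plate controls were DMSO only for no effect and 92 µM tetraoctylammonium bromide for full effect.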 The following applies: LYMP2-002 lymphoblastoid cell viability, qHTS; series mostly up to 92.2 µM. The method in brief:
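Human lymphoblastoid cells (2500/well) in complete medium were preincubated 5 hr at 37 C, then exposed to compounds for 24 hr at 37 C. Intracellular ATP was read by CellTiter-Glo luminescence; AC50 came from Hill-equation concentration-response fits.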

A short description of assay [12]: Cell Viability - LYMP2-007 (AID 979).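 Also: cells exposed to compound for 24 h before reading; 0% = DMSO only and the negative end = 92 µM tetraoctylammonium bromide; nearly all actives have a fitted effect of over 60% in size.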 The following applies: LYMP2-007 lymphoblastoid cell viability; series mostly up to 92.2 µM. Summed up:
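Cells are seeded at 2500 per well and rested 5 hr. Compounds are then added over a concentration series for 24 hr at 37 C. CellTiter-Glo is added for 30 min at room temperature before luminescence reading.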

Assay [13] is described as follows: Cell Viability - LYMP2-014 (AID 983).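 Also: plate controls were DMSO only for no effect and 92 µM tetraoctylammonium bromide for full effect; nearly all actives have a fitted effect of over 50% in size.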 The following applies: LYMP2-014 lymphoblastoid cells, viability qHTS; series mostly up to 92.2 µM. The method in brief:
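Cells are plated at 2500/well and left 5 hr at 37 C. Compounds are added across a concentration range and incubated 24 hr at 37 C in complete medium. CellTiter-Glo is added, and luminescence is read after 30 min at room temperature.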

Assay [14] can be described thus: Cell Viability - LYMP2-018 (AID 985).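 Also: compound exposure lasted 24 hr at 37 °C; plate controls were DMSO only for no effect and tetraoctylammonium bromide at 92 µM for full effect; nearly all actives have a fitted effect of over 50% in size.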 The settings on record: LYMP2-018 lymphoblastoid cells, viability (qHTS); series mostly up to 92.2 µM. Summed up: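 Seed 2500 lymphoblastoid cells per well, incubate 5 hr at 37 C, add compound and incubate 24 hr at 37 C, add CellTiter-Glo, wait 30 min at room temperature, then read luminescence.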
A general note: qHTS replaces the single test concentration by a dilution series.

A short description of assay [15]: Cell Viability - LYMP2-020 (AID 986).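 Also: plate controls were DMSO only for no effect and tetraoctylammonium bromide at 92 µM for full effect; nearly all actives have a fitted effect of over 55% in size.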 The following applies: series mostly up to 92.2 µM. Summed up:
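Seed 2500 cells per well and incubate 5 hr at 37 C. Add compounds at a concentration series and incubate 24 hr at 37 C. Add CellTiter-Glo, wait 30 min at RT, read luminescence, and fit a Hill curve for AC50.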

Assay [16] is described as follows: Cell Viability - LYMP2-022 (AID 987). The following applies: LYMP2-022 lymphoblastoid cell viability; series mostly up to 92.2 µM. The method in brief:
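Cells were seeded at 2500 per well, rested 5 hr at 37 C, and treated with titrated compounds for 24 hr at 37 C. Cellular ATP was then quantified by luciferase luminescence, and AC50 values were derived from Hill-modelled concentration-response curves.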

Assay [17] is described as follows: Cell Viability - LYMP2-026 (AID 989). Also: % is scaled to controls: 0 for no effect and ±100 for the full control effect; nearly all actives have a fitted effect of over 50% in size. The settings on record: LYMP2-026 lymphoblastoid cell viability, qHTS; series mostly up to 92.2 µM. Summed up:
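Cells are seeded at 2500 per well and held 5 hr at 37 C. Compounds are added in concentration series for 24 hr, then CellTiter-Glo reagent is applied and luminescence read.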

Assay [18] is described as follows: qHTS assay for small molecule agonists of retinoid X receptor alpha signaling (AID 588544). The settings on record: HEK293T RXRa-UAS-bla, beta-lactamase reporter, 18 h; 530 nm emission.
Assay [19] in a line: qHTS assay for small molecule antagonists of retinoid X receptor alpha signaling (AID 588546).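 Also: cells stimulated with 9-cis-retinoic acid as agonist; % is scaled to controls: 0 for no effect and ±100 for the full control effect.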 The following applies: HEK293T RXRa-UAS-bla, beta-lactamase ratio, antagonist mode; measured here: W530 green channel, cytotoxicity proxy. Summed up:
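Beta-lactamase reporter inhibition, read as CCF4 fluorescence ratio (ex 405, em 460/530 nm) after 2 h at RT. HEK293T UAS-bla cells, 2500/well, were stimulated with 9-cis-RA at 500 or 100 nM final alongside test compound for 18 h at 37 C.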

Assay [20] concerns the target Voltage-gated inwardly rectifying potassium channel KCNH2 (Homo sapiens) (UniProt Q12809). As to the kind of experiment: qHTS Assay for Small Molecule Inhibitors of the Human hERG Channel Activity (AID 588834).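 Also: top concentration of the series differs between compounds; % is scaled to controls: 0 for no effect and ±100 for the full control effect; lower thallium flux fluorescence means stronger hERG block; nearly all actives have a fitted effect of over 50% in size.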 The following applies: U2OS BacMam hERG, FluxOR thallium flux fluorescence; series mostly up to 92.2 µM. Summed up: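 Homogeneous FluxOR thallium flux assay using hERG-expressing U2OS cells (BacMam). Compound treatment about 10 minutes preceded stimulation; reduced fluorescence taken as channel block.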

Where “and” joins values, the source holds several entries; their conditions need not be identical. Equal values may be shown once. Records with an inconclusive call do not appear. Calls of active or inactive are those of the source. Unless noted, calls follow the shape of the dose curve; as a rule, active = well fitted curve in the direction sought with a large enough effect; inconclusive = small, poorly fitted or top-dose-only effect, or another doubt; inactive = no such curve, though single readings can be large; an effect the other way counts as inactive or inconclusive. Some results are limits rather than exact numbers.

Voltage-gated inwardly rectifying potassium channel KCNH2 (Homo sapiens), sequence (Q12809 whole entry, looked up): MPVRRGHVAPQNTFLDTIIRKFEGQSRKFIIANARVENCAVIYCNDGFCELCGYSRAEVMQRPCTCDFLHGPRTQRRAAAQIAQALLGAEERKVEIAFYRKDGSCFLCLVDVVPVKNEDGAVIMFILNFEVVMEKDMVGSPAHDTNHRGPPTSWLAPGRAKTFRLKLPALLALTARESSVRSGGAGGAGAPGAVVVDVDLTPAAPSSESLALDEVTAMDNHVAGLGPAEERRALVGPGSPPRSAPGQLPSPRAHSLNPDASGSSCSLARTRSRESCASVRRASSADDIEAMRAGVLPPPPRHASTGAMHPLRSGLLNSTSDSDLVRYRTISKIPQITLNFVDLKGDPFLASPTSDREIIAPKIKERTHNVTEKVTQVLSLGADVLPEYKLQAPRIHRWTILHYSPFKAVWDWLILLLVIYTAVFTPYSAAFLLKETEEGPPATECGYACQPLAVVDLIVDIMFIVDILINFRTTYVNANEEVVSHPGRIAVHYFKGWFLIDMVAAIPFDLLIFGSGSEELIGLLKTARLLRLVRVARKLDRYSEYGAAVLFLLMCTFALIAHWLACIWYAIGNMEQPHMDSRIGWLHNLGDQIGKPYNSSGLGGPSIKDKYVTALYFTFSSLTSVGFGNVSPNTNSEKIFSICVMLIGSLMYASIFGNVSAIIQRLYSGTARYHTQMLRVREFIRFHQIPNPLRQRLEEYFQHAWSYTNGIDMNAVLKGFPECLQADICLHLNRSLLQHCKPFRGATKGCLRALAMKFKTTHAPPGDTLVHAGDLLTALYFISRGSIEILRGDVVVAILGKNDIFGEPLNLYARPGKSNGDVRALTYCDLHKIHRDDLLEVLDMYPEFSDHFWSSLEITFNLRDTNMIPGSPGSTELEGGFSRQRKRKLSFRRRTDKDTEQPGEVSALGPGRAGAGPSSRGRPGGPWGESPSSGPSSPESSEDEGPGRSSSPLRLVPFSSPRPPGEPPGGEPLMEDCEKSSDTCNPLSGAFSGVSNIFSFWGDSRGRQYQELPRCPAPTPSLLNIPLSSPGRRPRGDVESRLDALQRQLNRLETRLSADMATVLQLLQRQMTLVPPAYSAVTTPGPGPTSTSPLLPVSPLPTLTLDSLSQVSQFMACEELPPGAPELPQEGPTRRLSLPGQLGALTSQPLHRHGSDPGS

In the case of `C=CC(N)=O`, the Potency in [1] and in assay [2] was > 92 µM (inactive) each time. For the same compound, the compound was classed as inactive in [3] and in assay [6]. Further, the activity change, negative = cytotoxicity in assay [4] was 5.3% (inactive) and 3.72% (inactive). Also, the Potency entry in [5], in assay [7], in [8], in assay [9], in assay [10] and in assay [11] was “inactive” throughout. The Potency entry in assay [12], in assay [13], in assay [14], in assay [15], in assay [16] and in assay [17] was “inactive” in each case. Further, the max response in [18] is -5.65% and -3.81%; in assay [19] it was -10.1% and 0.0016% and -8.94%.

In the case of `Clc1nc(Cl)nc(Nc2ccccc2Cl)n1`, the Potency in [1] and in assay [2] was > 92 µM (inactive) each time. Moreover, the compound was classed as inactive in [3] and in assay [6]. Besides, the activity change, negative = cytotoxicity in assay [4] was -3.86% (inactive). In addition, the Potency result in assay [5], in assay [7], in assay [8], in [9], in assay [10] and in assay [11] was “inactive” each time. Moreover, the Potency result in assay [12], in assay [13], in assay [14], in assay [15], in [16] and in [17] was “inactive” in each case. Besides, the Potency result in assay [20] is “inactive”. The figures for the max response in assay [18] and in assay [19] were -6.76% and 1.32%, respectively.

`Clc1ccc2ccccc2c1`: the Potency in [1] and in assay [2] was > 92 µM (inactive) throughout. Moreover, the outcome in assay [3] and in [6] was inactive. In addition, the activity change, negative = cytotoxicity in assay [4] was 7.96% (inactive). The Potency entry in [5], in [7], in assay [8], in [9], in assay [10] and in [11] was “inactive” each time. The Potency entry in [12], in [13], in assay [14], in assay [15], in [16] and in assay [17] was “inactive” throughout. The Potency result in assay [20] was “inactive”. Further, the max response in [18] was -15.7%.

Consider `CC(C)(C)OO`, for which the Potency in [1] and in assay [2] was > 92 µM (inactive) each time. Moreover, the compound was classed as inactive in assay [3] and in assay [6]. Further, the activity change, negative = cytotoxicity in assay [4] was -4.73% (inactive) and 1.03% (inactive). In addition, the Potency result in assay [5], in assay [7], in assay [8], in assay [9], in [10] and in assay [11] was “inactive” in each case. For the same compound, the Potency entry in assay [12], in assay [13], in [14], in [15], in assay [16] and in [17] was “inactive” each time. Further, in assay [20], the Potency entry was “inactive”. For the same compound, the max response in assay [18] was 4.87% and -13.2%; in assay [19], -3.93% and -2.51%.

On to `COc1ccc(C=O)cc1OC`, for which the Potency in assay [1] and in [2] was > 92 µM (inactive) throughout. Further, the result in assay [3] and in [6] was inactive. Further, the activity change, negative = cytotoxicity in [4] is -14% (inactive). Also, the Potency entry in assay [5], in assay [7], in assay [8], in assay [9], in [10] and in assay [11] was “inactive” in each case. Also, the Potency result in assay [12], in assay [13], in assay [14], in [15], in assay [16] and in [17] was “inactive” in each case. Also, the Potency entry in [20] was “inactive”. Further, the max response in [18] was 17.8% and -5.1%; in assay [19] it was -5.56% and -4.77%.

Source of the values: PubChem BioAssay (NCATS).
